This passage reports growth inhibition, inhibition and outcome results from PubChem BioAssay.

A short description of assay [1]: antimalarial activity against Dd2 strain (AID 2302;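 active = growth inhibition above 50% at the single 2 µM test dose, taken to imply half-maximal potency below 2 µM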;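 note: 0% = DMSO untreated growth and 100% = chloroquine plus artemisinin killed control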). To be noted: P. falciparum Dd2 in RBCs, LDH growth readout, 72 h; at 2 µM; hits give high values.
Assay [2] can be described thus: HepG2 cytotoxicity, primary screen, cytotoxicity control for P. falciparum antimalarial project, cell-based, ATP luminescence (AID 2303;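 active = inhibition above 50%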;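 note: 0% = DMSO wells and 100% = digitonin-killed cells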). To be noted: HepG2 viability, 24-48 h, at 10 µM, hits give high values.
The target of assay [3] is L-lactate dehydrogenase (Plasmodium falciparum (isolate CDC / Honduras)) (UniProt Q27743). Description: PfLDH activity inhibition – cell lysate, 3D7 strain, counter-screen for P. falciparum growth inhibition project (AID 2304).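 Note: 0% = vehicle and 100% = reference inhibitor.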 Conditions: P. falciparum 3D7 crude extract, LDH APAD/NBT absorbance; at 2 µM; hits give high values. A general note: Counterscreens check selectivity or assay interference.
L-lactate dehydrogenase (Plasmodium falciparum (isolate CDC / Honduras)), sequence (Q27743 whole entry, looked up): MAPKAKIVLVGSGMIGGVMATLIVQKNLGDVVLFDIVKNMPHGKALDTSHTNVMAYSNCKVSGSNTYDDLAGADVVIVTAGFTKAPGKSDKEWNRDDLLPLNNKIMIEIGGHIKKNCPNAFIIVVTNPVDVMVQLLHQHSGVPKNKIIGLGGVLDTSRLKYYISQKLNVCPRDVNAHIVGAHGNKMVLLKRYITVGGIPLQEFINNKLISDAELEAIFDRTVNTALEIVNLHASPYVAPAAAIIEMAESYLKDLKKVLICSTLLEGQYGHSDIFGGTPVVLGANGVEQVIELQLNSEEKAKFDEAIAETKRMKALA

A short description of assay [4]: inhibition of 3D7 malaria parasite growth – strain 3D7 (AID 2306).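 Note: 0% = DMSO wells and 100% = chloroquine plus artemisinin control wells.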 To be noted: P. falciparum 3D7 erythrocytic growth, LDH absorbance, 72 h; at 2 µM; hits give high values.
Assay [5] deals with Calcium-dependent protein kinase 1 (Plasmodium falciparum (isolate 3D7)) (UniProt P62344). Description: PfCDPK1 kinase inhibitors, biochemical, TCAMS library (AID 1159585; cut-off not given, nearly all actives have IC50 up to about 0.98 µM;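 note: inhibitors leave more ATP so luminescence rises with inhibition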). To be noted: recombinant PfCDPK1, Kinase-Glo ATP depletion luminescence.
Calcium-dependent protein kinase 1 (Plasmodium falciparum (isolate 3D7)), sequence (P62344 whole entry, looked up): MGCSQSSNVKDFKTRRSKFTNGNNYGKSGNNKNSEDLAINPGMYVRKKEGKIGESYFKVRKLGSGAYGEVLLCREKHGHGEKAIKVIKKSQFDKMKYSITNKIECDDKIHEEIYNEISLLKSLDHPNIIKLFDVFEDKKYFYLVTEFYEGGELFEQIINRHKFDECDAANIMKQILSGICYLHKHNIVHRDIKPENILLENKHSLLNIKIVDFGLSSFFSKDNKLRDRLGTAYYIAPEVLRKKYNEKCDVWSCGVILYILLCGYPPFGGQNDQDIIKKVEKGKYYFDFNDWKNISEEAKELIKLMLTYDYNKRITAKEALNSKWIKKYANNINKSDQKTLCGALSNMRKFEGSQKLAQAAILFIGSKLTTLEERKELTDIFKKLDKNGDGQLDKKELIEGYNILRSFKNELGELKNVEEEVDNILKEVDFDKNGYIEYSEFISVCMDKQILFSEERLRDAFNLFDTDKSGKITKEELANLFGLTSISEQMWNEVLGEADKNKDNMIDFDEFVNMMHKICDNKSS
Assay [6] has as its target Plasmodium falciparum protein kinase 6 (PK6, PF3D7_1337100) (UniProt Q8IDW1). Description: PfPK6 kinase inhibitors, biochemical, TCAMS library (AID 1159586). To be noted: recombinant PfPK6, Kinase-Glo ATP depletion luminescence.
For assay [7], the target named is Protein kinase 7 (PK7), Plasmodium falciparum 3D7 (PF3D7_0213400) (UniProt Q7YTF7). Kind of assay: inhibition of Plasmodium PK7 catalytic activity – biochemical, TCAMS antimalarial set, Kinase-Glo luminescence (AID 1159587). To be noted: recombinant PfPK7, Kinase-Glo ATP depletion luminescence.
Protein kinase 7 (PK7), Plasmodium falciparum 3D7 (PF3D7_0213400), sequence (Q7YTF7 1-343): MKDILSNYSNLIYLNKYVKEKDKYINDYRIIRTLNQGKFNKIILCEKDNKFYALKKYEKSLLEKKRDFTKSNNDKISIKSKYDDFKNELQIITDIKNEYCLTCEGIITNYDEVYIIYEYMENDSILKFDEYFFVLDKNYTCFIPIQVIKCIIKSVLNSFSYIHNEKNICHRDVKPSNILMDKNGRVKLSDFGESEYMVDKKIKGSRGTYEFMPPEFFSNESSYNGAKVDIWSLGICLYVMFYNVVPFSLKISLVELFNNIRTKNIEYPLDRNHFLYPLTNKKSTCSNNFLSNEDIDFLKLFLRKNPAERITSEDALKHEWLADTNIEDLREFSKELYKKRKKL
The target in assay [8] is Calcium-dependent protein kinase 4 (Plasmodium falciparum (isolate 3D7)) (UniProt Q8IBS5). Kind of assay: PfCDPK4 kinase inhibitors, biochemical, TCAMS library (AID 1159588; cut-off not given, nearly all actives have IC50 up to about 0.91 µM). Conditions: recombinant PfCDPK4, Kinase-Glo ATP depletion luminescence. In general terms: Kinase-Glo reads ATP consumption through a luciferase reaction.
Calcium-dependent protein kinase 4 (Plasmodium falciparum (isolate 3D7)), sequence (Q8IBS5 whole entry, looked up): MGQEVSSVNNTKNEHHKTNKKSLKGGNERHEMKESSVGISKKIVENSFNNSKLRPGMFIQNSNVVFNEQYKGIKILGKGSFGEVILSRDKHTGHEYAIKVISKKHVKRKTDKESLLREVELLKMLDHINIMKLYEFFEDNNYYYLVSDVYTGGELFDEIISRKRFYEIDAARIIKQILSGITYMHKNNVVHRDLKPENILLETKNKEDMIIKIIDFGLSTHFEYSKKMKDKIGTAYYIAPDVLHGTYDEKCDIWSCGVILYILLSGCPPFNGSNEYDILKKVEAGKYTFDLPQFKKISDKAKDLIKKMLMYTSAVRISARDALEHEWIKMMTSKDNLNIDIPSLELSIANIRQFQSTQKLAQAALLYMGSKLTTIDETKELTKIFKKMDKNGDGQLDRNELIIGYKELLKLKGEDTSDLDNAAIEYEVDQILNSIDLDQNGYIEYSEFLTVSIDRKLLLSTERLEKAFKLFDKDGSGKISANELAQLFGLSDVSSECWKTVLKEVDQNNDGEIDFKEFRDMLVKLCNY

The term inhibition denotes the relative decrease from the control value, in per cent.

Unmarked numbers belong to inactive results. For some of these results: Entries with a potency or affinity are not part of this list. Calls of active or inactive are those of the source. Unless noted, the rule behind the calls is not given here.

Plasmodium falciparum protein kinase 6 (PK6, PF3D7_1337100), sequence (Q8IDW1 1-305): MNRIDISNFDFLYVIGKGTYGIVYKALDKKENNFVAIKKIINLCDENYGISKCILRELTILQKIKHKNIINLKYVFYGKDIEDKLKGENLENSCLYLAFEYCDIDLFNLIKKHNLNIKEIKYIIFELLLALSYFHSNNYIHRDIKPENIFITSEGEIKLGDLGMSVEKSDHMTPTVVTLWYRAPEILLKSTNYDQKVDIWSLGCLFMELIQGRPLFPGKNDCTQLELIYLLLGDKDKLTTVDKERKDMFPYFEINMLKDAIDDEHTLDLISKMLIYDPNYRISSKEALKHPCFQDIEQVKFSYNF

Regarding `CCC[C@@H]([C@@H](CC1CCC(C)CC1)C(=O)N[C@@H](CCCNc1ncccn1)C(=O)Nc1nccs1)N(O)C=O` (stereo not given in full), the growth inhibition in assay [1] and in assay [4] was 98% (active) throughout. Moreover, the inhibition in assay [2] is 10%; in assay [3], 5%. The result in assay [5], in assay [6], in assay [7] and in assay [8] was inactive.

Turning to `Cc1cccc2[nH]c(-c3ccc(-c4ccc(CNCc5ccccc5)cc4)cc3)nc12`, the figures for the growth inhibition in assay [1] and in assay [4] were 90% (active) and 99% (active), respectively. For the same compound, the inhibition is 5% in assay [2] and -2% in assay [3]. Also, the result in assay [5], in assay [6], in assay [7] and in assay [8] was inactive.

With `Oc1ccc(CCNc2nc(NCc3ccccc3-c3cccc(Cl)c3)nc(N3CCNCC3)n2)cc1`, the growth inhibition in assay [1] is 11%; in assay [4] it was 84% (active). Besides, the inhibition is 15% in assay [2] and -3% in assay [3]. Moreover, the outcome in assay [5], in assay [6], in assay [7] and in assay [8] was inactive.

As for `C=Cc1c(C2CCN(CCCCNC(=O)c3ccc(-c4ccc(C#N)cc4)cc3)CC2)ccc2c1CCCC2`, the values for the growth inhibition in assay [1] and in assay [4] were 75% (active) and 94% (active), respectively. In addition, the inhibition is 75% (active) in assay [2] and 1% in assay [3]. Besides, the outcome in assay [5], in assay [6], in assay [7] and in assay [8] was inactive.

For the compound `O=C(Nc1ccc([N+](=O)[O-])cc1)Nc1cc(OCC(F)(F)F)cc(OCC(F)(F)F)c1`, the growth inhibition in assay [1] and in assay [4] was 100% (active) throughout. Further, the inhibition in assay [2] was 71% (active); in assay [3] it was 5%. Also, the outcome in assay [5], in assay [6], in assay [7] and in assay [8] was inactive.

In the case of `COc1ccc(C(C(=O)NC2CCN(C[C@H](O)c3ccnc4ccc(OC)cc34)CC2)N2CCN(c3ccc([N+](=O)[O-])cc3)CC2)cc1` (stereo not given in full), the growth inhibition in assay [1] was 80% (active); in assay [4], 99% (active). Besides, the inhibition in assay [2] was 17%; in assay [3] it was -3%. For the same compound, the outcome in assay [5], in assay [6], in assay [7] and in assay [8] was inactive.

Consider `COc1cccc(OC)c1OCCCOc1c(C)nc(N)nc1N`, for which the figures for the growth inhibition in assay [1] and in assay [4] were -1% and 97% (active), respectively. The inhibition in assay [2] is 31%; in assay [3], 0%. Besides, the result in assay [5], in assay [6], in assay [7] and in assay [8] was inactive.

On to `COc1cc(Cc2cnc(N)nc2N)c2c(c1OC)OC(C)C=C2` (stereo not given), for which the growth inhibition is 1% in assay [1] and 87% (active) in assay [4]. Also, the values for the inhibition in assay [2] and in assay [3] were -1% and 6%, respectively. Also, the result in assay [5], in assay [6], in assay [7] and in assay [8] was inactive.

As for `COC(=O)c1cccc(CNCc2ccc(-c3ccc(-c4nc5c(C)cccc5[nH]4)cc3)cc2)c1`, the growth inhibition in assay [1] was 86% (active); in assay [4], 102% (active). The inhibition in assay [2] was 17%; in assay [3], 3%. The outcome in assay [5], in assay [6], in assay [7] and in assay [8] was inactive.

Consider `O=S1(=O)C=C(c2ccccc2)CC1`, for which the growth inhibition in assay [1] is 44%; in assay [4], 97% (active). In addition, the figures for the inhibition in assay [2] and in assay [3] were 57% (active) and -1%, respectively. Also, the outcome in assay [5], in assay [6], in assay [7] and in assay [8] was inactive.

Turning to `CCCc1cc(Cc2cnc(N)nc2N)cc(CC)c1OC`, the growth inhibition is 1% in assay [1] and 97% (active) in assay [4]. In addition, the inhibition in assay [2] is 4%; in assay [3], -7%. In addition, the outcome in assay [5], in assay [6], in assay [7] and in assay [8] was inactive.

Consider `O=C(NC1CCN(Cc2ccccc2)CC1)c1ccc(-c2nc3cc(Cl)c(F)cc3[nH]2)cc1`, for which the growth inhibition in assay [1] and in assay [4] was 100% (active) each time. Moreover, the values for the inhibition in assay [2] and in assay [3] were 13% and 3%, respectively. Further, the outcome in assay [5], in assay [6], in assay [7] and in assay [8] was inactive.

Consider `COc1cc2nc(NCCC(C)C)n3nc(-c4ccccc4)nc3c2cc1OC`, for which the values for the growth inhibition in assay [1] and in assay [4] were 97% (active) and 94% (active), respectively. The values for the inhibition in assay [2] and in assay [3] were -7% and 4%, respectively. For the same compound, the result in assay [5], in assay [6], in assay [7] and in assay [8] was inactive.

`Cn1nc(-c2ccc(NC(=O)Nc3cc(C(F)(F)F)ccc3F)cc2)c2cnc(NCCc3cnc[nH]3)nc21`: the growth inhibition in assay [1] was 56% (active); in assay [4], 99% (active). Besides, the inhibition in assay [2] is 15%; in assay [3], -3%. Besides, the result in assay [5], in assay [6], in assay [7] and in assay [8] was inactive.

Consider `CC(C)Cc1cn(-c2nc(C(=N)N)cs2)c2cc(Cl)ccc12`, for which the growth inhibition in assay [1] was 98% (active); in assay [4], 100% (active). The inhibition was 98% (active) in assay [2] and -1% in assay [3]. Further, the outcome in assay [5], in assay [6], in assay [7] and in assay [8] was inactive.

For the compound `Cc1cccc2[nH]c(-c3ccc(-c4cccc(CN5CCC(CO)CC5)c4)s3)nc12`, the growth inhibition in assay [1] is 61% (active); in assay [4] it was 99% (active). Besides, the results for the inhibition in assay [2] and in assay [3] were 20% and -8%, respectively. The outcome in assay [5], in assay [6], in assay [7] and in assay [8] was inactive.

With `CCC(CC(C)C(=O)O)=C(c1ccccc1)c1ccccc1` (stereo not given), the growth inhibition was 1% in assay [1] and 98% (active) in assay [4]. Further, the inhibition in assay [2] was 12%; in assay [3] it was 5%. In addition, the outcome in assay [5], in assay [6], in assay [7] and in assay [8] was inactive.

Take `CC(C)(C)c1ccc(CN2CCC(CNC(=O)c3cc(-c4cccc(Cl)c4)cs3)C2)cc1` (stereo not given): the growth inhibition in assay [1] is 83% (active); in assay [4], 101% (active). Also, the inhibition in assay [2] was 44%; in assay [3], 1%. The outcome in assay [5], in assay [6], in assay [7] and in assay [8] was inactive.

Regarding `CCOc1cc(O)c(-c2nc(N)ncc2-c2ccc3c(c2)OCCO3)cc1CC`, the values for the growth inhibition in assay [1] and in assay [4] were 68% (active) and 99% (active), respectively. Further, the inhibition in assay [2] was -5%; in assay [3], -1%. The result in assay [5], in assay [6], in assay [7] and in assay [8] was inactive.

As for `COc1ccc(-c2ccc(NC(=O)c3ccc(C#N)cc3)cc2)cc1CN(C)CCO`, the values for the growth inhibition in assay [1] and in assay [4] were 44% and 99% (active), respectively. Moreover, the values for the inhibition in assay [2] and in assay [3] were 41% and 9%, respectively. Also, the outcome in assay [5], in assay [6], in assay [7] and in assay [8] was inactive.
